Assay results from PubChem BioAssay AID903 (National Center for Advancing Translational Sciences (NCATS), 2007).
About 340 (0.62%) of roughly 55,000 compounds were called active. Roughly 3% stayed inconclusive and do not appear here. Only a selection was taken, and actives are over-represented in it overall. A number with no mark means an inactive call. The call rests on the fitted dose curve; in most records, active means well fitted cell-killing curve with a large enough effect; inconclusive means small, poorly fitted or top-dose-only effect; inactive means no such curve, though single readings can be large or run the other way.

Test: qHTS Screen for Compounds that Selectively Target Cancer Cells with p53 Mutations: Cytotoxicity of p53 Null Cells at the Permissive Temperature; further: nearly all actives have a fitted effect of over 55% in size;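 on activity change, negative = cytotoxicity: 0% = DMSO only and -100% = full killing by 100 µM tamoxifen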
Conditions: H1299-neo p53 null cells, ATP luminescence, 24 h, 32C; series mostly up to 46.1 µM; activity change, negative = cytotoxicity: at the top concentration
From the text: NIH Chemical Genomics Center [NCGC] NIH Molecular Libraries Screening Centers Network [MLSCN] MLSCN Grant: 1 X01 MH079844-01 Assay Submitter (PI): Dr. SUN, YI, University of Michigan NCGC Assay Overview: Synthetic Lethal Screen for Compounds to Kill Cancer Cells with p53 Mutation. Tumor suppressor gene p53 serves as a major cellular barrier against tumorigenesis. […] The goal of this screening is to identify small molecule probes that selectively kill cancer cells with mutations in p53. This screening was carried out using two lines of H1299 lung cancer cells. The H1299-p53 A138V line express a temperature sensitive p53 mutant (p53ts) in which the mutant p53 protein (A138V) is in the mutant confirmation when grown at 39C (the nonpermissive temperature) and in the wild type conformation when grown at 32C (the permissive temperature). A H1299-neo line (p53 null) grown at both 39C and 32C were used as counter-screens to filter out false positive associated with temperature shifting. The small molecular compounds that selectively target mutant p53-containing cancer cells were selected as candidate probes for further study. A cytotoxicity assay based on the measurement of ATP contents in cells was used in this screen. Concentration-responses of all the compounds in the library collection were determined in qHTS using the cell lines and temperature conditions as above.
NCGC Assay Protocol Summary: Both the H1299-p53A138V and H1299-neo cell lines were provided by Dr.Yi Sun, a PI at the University Michigan. The cells were maintained and cultured at 37C. The resuspended frozen cells were used to plate the cells in the 1536-well assay plates at a density of 600 cells per well in 5 ul medium. The assay plates with the cells were incubated at 37C for 16 to 30 hours before the experiments. The library compounds in DMSO solution were added to the cells in assay plates and incubated 24 hours at 39C (for mutant p53 conformation) or 32C (for normal p53 conformation as control). An ATP_lite assay kit (PerkinElmer) was used to determine the cell viability. Tomaxifen (100uM) was used as the positive control for cell killing. Data were normalized to the controls for basal activity (DMSO only) and 100% killing (100uM tamoxifen). AC50 values were determined from concentration-response data modeled with the standard Hill equation. P53 assay protocol: 1. Reagent; 5 uL H1299-p53A138V or H1299-neo cell cells/well 2. Time; overnight; 37C incubation 3. Compounds; 23 nL; 5.9 nM to 46 uM 4. Controls; 23 nL; Tamoxifen 100 uM 5. Time; 24 hr; 32C incubation 6. Reagent; 3 uL; ATP_Lite reagent 7. Time; 20 min; Room Temperature 8. Detection; Luminescence; Viewlux plate reader Keywords: p53, synthetic lethal, cancer, cell viability, cytotoxicity, H1299 cell line, luminescence, MLSMR, MLSCN, NIH Roadmap, qHTS, NCGC
Potency means the concentration at half of the fitted maximal effect.

For CC(C)Oc1ccc(NC(=O)c2cc3ccccc3o2)cc1, the Potency was 10 µM (active).

Compared with Cn1cc(/C=C/c2nc3ccccc3c(=O)n2-c2ccccc2)c2ccccc21, CC(C)(C)c1ccc(S(=O)(=O)Nc2ccc(O)c(Sc3nc4ccccc4s3)c2)cc1 is higher in “activity change, negative = cytotoxicity” value: -4.84% for the first, 42.8% for the second.

Going from CCCCOc1ccc(C(=O)N2CC(=O)Nc3ccc(Br)cc3C2c2ccc(F)cc2)cc1 (stereo not given) to Cc1ccc(Cn2c(C)c3cnn(CC(=O)N4CCC5(CC4)OCCO5)c(=O)c3c2C)cc1, the “activity change, negative = cytotoxicity” value falls from 38.6% to 15%.
